Results taken from PubChem BioAssay (NCATS).
Inconclusive results are not listed. Calls of active or inactive are those of the source. Calls come from the whole dose curve; as a rule, active = well fitted inhibition curve with a large enough effect; inconclusive = small, poorly fitted or top-dose-only effect; inactive = flat fitted curve, though single readings scatter.

test system: 7G8; experiment: qHTS profiling for inhibitors of Plasmodium falciparum proliferation (AID 504749); note: nearly all actives have a fitted effect of over 60% in size;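 for activity, negative = inhibition: 0% = DMSO vehicle and full inhibition = artemisinin control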; details: P. falciparum in erythrocytes, SYBR Green DNA, 72 h; series mostly up to 12.8 µM; activity, negative = inhibition: at the top concentration
How it was run: (§1)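 Three-day growth assay of blood-stage parasites in erythrocytes (0.3% parasitemia, 2.5% hematocrit) at 37 C, 5% CO2, quantified by SYBR Green DNA staining after overnight detergent lysis.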
Potency is the fitted concentration of half-maximal effect.

SMILES	Potency	activity, negative = inhibition
COc1cc(N[C@@H](C)CCCN)c2ncccc2c1	0.316 µM (active)	
C=Cc1c(C)c2cc3nc(cc4[nH]c(cc5nc(cc1[nH]2)C(C)=C5CCC(=O)O)c(CCC(=O)OC)c4C)[C@@]1(C)C3=CC=C(C(=O)OC)[C@H]1C(=O)OC (tested in a mixture with another compound)	0.355 µM (active)	
O=C(OC[C@@H](O)CO)c1ccccc1Nc1ccnc2cc(Cl)ccc12	3.98 µM (active)	
CO[C@]1(NC(=O)[C@H](C(=O)O)c2ccc(O)cc2)C(=O)N2C(C(=O)O)=C(CSc3nnnn3C)CO[C@H]21		12.5% (inactive)
COc1ccc2c(c1)N(C[C@@H](C)CN(C)C)c1ccccc1S2	3.55 µM (active)	
CCC(=O)[C@@]1(C)[C@H](C)C[C@@H]2[C@@H]3CCC4=CC(=O)C=C[C@@]4(C)[C@H]3[C@H](O)C[C@]21C	2 µM (active)	
COC(=O)[C@@H]1[C@@H]2C[C@H]3c4[nH]c5cc(OC)ccc5c4CCN3C[C@@H]2C[C@H](OC(=O)/C=C\c2cc(OC)c(OC)c(OC)c2)[C@H]1OC	3.16 µM (active)	
CC=C(/C(=C/C)c1ccc(O)cc1)c1ccc(O)cc1		-19.9% (inactive)
CC1(C)S[C@@H]2[C@H](NC(=O)[C@@H](N)c3ccccc3)C(=O)N2[C@H]1C(=O)O[C@H]1OC(=O)c2ccccc21		-3.85% (inactive)

test system: AA1029; experiment: as above; details: P. falciparum in erythrocytes, SYBR Green DNA, 72 h; series mostly up to 12.8 µM; activity, negative = inhibition: at the top concentration
How it was run: as §1

SMILES	activity, negative = inhibition	Potency
CCO[C@H]1O[C@@H]([C@H](COCc2ccccc2)OCc2ccccc2)[C@@H](OCc2ccccc2)[C@H]1O	-8.3% (inactive)	
COc1cc(N[C@@H](C)CCCN)c2ncccc2c1		2.51 µM (active)
C=Cc1c(C)c2cc3nc(cc4[nH]c(cc5nc(cc1[nH]2)C(C)=C5CCC(=O)O)c(CCC(=O)OC)c4C)[C@@]1(C)C3=CC=C(C(=O)OC)[C@H]1C(=O)OC (tested in a mixture with another compound)		5.01 µM (active)
O=C(OC[C@@H](O)CO)c1ccccc1Nc1ccnc2cc(Cl)ccc12	-5.9% (inactive)	
CO[C@]1(NC(=O)[C@H](C(=O)O)c2ccc(O)cc2)C(=O)N2C(C(=O)O)=C(CSc3nnnn3C)CO[C@H]21	0.0147% (inactive)	
COc1ccc2c(c1)N(C[C@@H](C)CN(C)C)c1ccccc1S2	-28.8% (inactive)	
CCC(=O)[C@@]1(C)[C@H](C)C[C@@H]2[C@@H]3CCC4=CC(=O)C=C[C@@]4(C)[C@H]3[C@H](O)C[C@]21C	0.439% (inactive)	
CCC(C)(C)C(=O)O[C@@H]1C[C@H](C)C=C2C=C[C@H](C)[C@@H](CC[C@H]3C[C@@H](O)CC(=O)O3)[C@H]21	-9.19% (inactive)	
COC(=O)[C@@H]1[C@@H]2C[C@H]3c4[nH]c5cc(OC)ccc5c4CCN3C[C@@H]2C[C@H](OC(=O)/C=C\c2cc(OC)c(OC)c(OC)c2)[C@H]1OC		3.16 µM (active)
CC=C(/C(=C/C)c1ccc(O)cc1)c1ccc(O)cc1	-3.59% (inactive)	
CC1(C)S[C@@H]2[C@H](NC(=O)[C@@H](N)c3ccccc3)C(=O)N2[C@H]1C(=O)O[C@H]1OC(=O)c2ccccc21	8.22% (inactive)	
